Experimental findings from PubChem BioAssay are described below.

In the experiment the target is Alpha-bungarotoxin (Bungarus multicinctus) (UniProt P60615). In words: compounds binding labelled alpha-BTX control protein – biochemical, small-molecule microarray, Alexa647 label, 635/667 nm fluorescence, artefact control for SMM control protein annotation, profiling panel (AID 1117). To be noted: alpha-BTX-A647 binding fluorescence, higher = more signal.
Chain of Alpha-bungarotoxin (Bungarus multicinctus) (P60615 whole entry, looked up): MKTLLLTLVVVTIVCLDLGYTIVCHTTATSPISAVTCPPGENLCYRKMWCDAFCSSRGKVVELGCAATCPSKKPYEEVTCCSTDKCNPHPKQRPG
Molecule `COCCOC(=O)N1C(=O)[C@@]2(c3cc(C#CCC(C(=O)OC)C(=O)OC)ccc31)[C@H](c1ccc(OCCO)cc1)N1[C@H](c3ccccc3)[C@H](c3ccccc3)OC(=O)[C@H]1[C@@H]2C(=O)N1CCCCCCC1` displayed a composite z-score of 2.32. The figure for `Cc1ccc(S[C@]2(C(=O)NCC(F)(F)F)CC(=O)N(C3CCCCC3)[C@@H]2c2ccc(CO)cc2)cc1` is 0.28; for `COCCOC(=O)N1C(=O)[C@@]2(c3ccccc31)[C@H](C(N)=O)[C@H]1C(=O)O[C@H](c3ccccc3)[C@H](c3ccccc3)N1[C@@H]2c1ccc(OCCO)cc1` it is 1.37. The figure for `C=CCC(OC(C)=O)[C@@H]1[C@@H](N(Cc2ccc(-c3cccc(C(F)(F)F)c3)o2)C(=O)c2cccc3ccccc23)c2cc(OCCCO)ccc2N1C(=O)c1ccc2ccccc2c1` (stereo not given in full) is 0.108. The molecule `COc1ccc(NC(=O)O[C@H]2[C@H](OC(=O)Nc3ccc4c(c3)OCO4)[C@H](OC(=O)Nc3ccc4c(c3)OCO4)[C@@H](OC)O[C@@H]2CO)cc1` had a composite z-score of 0.425. With `[N-]=[N+]=NCc1ccccc1C[C@]1(C(=O)N2CCOCC2)N=C(c2ccc(OCCCO)cc2)O[C@H]1c1ccccc1CN=[N+]=[N-]` the figure was 2.74. The molecule `CCCCC(=C=CC[C@@H](O)c1cccc(OCCO)c1)CCO` registered a composite z-score of 2.16. `CC(C)C[C@@H]1NC(=O)[C@H]2C[C@@H](C(=O)NCCCCCCNC(=O)CS)[C@@H](c3ccc(O)cc3)N2C1=O` displayed a composite z-score of -0.827. With `C=CCC(OC(C)=O)[C@@H]1[C@@H](N(Cc2cc3ccccc3o2)C(=O)Cc2ccc(OC)cc2)c2cc(OCCCO)ccc2N1C(=O)Cc1ccc(OC)cc1` (stereo not given in full) the figure was 0.673; with `COc1ccc([Si](C)(C)[C@H]2[C@H](CCn3cc([C@H](O)c4ccccc4)nn3)O[C@@]3(C(=O)N(c4ccccc4)c4ccccc43)[C@@H]2C)cc1`, 0.0509; with `Cc1ccccc1C(O)C1C=CC2C(=O)N(c3ccccc3)C(=O)C2N1Nc1ccccc1F` (stereo not given), 1.83.

`C=CC[C@@]1(C(=O)N(C)C)N=C(c2ccc(OCCCO)cc2)O[C@@H]1c1ccccc1` displayed a composite z-score of 0.826. `CCCCC(O)C1C=CC2C(=O)N(C)C(=O)C2N1Nc1ccccc1` (stereo not given) displayed a composite z-score of 0.27. With `COC(=O)C1=CC(CCCO)=CC(c2ccc(CN3CCCC3)cc2)N(Cc2sc3ccccc3c2Cl)C=C1C(=O)OC` (stereo not given) the figure was 3.77; with `C=C(/C(=C/C[C@@H](OC(C)=O)c1ccccc1OCCO)c1cc(C(=O)OC)ccc1OC)C(C)C`, -0.598; with `CCCC=C(CCC)[C@@H](NC(=O)c1ccccc1)c1ccc(C(=O)OC)cc1`, 0.303. The figure for `COC(=O)[C@@]1(Cc2ccc(OC)cc2)[C@@H]2[C@@H](CC(=O)[C@H]2CC(=O)C(=O)N2CCCC2)CN1C(=O)c1ccccc1` is 1.49; for `CCCCCN1CC=CC23O[C@@H]4C=CCOC(=O)[C@@H]4[C@H]2C(=O)N(CCCCCO)[C@@H]3C1=O` (stereo not given in full) it is -0.724. The figure for `COc1ccc(CCNC(=O)[C@@]2(Sc3ccc(C)cc3)CC(=O)N(Cc3cc(C(F)(F)F)cc(C(F)(F)F)c3)[C@@H]2c2ccc(CO)cc2)cc1` is 1.24; for `CN1C(=O)[C@]2(CCC(=O)OC(C)(C)C)N=C(c3ccc(OCCCO)cc3)O[C@@H]2c2ccccc21` it is 1.14.

In the case of `COC(=O)[C@@]1(Cc2ccccc2CN=[N+]=[N-])COC(c2ccc(OCCCO)cc2)=N1`, the composite z-score came to 3.02.

In turn, `CCCC[C@H]1OB(O)C[C@H]2C1=C(C)C[C@H]1C(=O)C=CC(=O)[C@H]12` had a composite z-score of 0.178.

`O=C1O[C@H](c2ccccc2)[C@H](c2ccccc2)N2[C@H]1[C@@H](C(=O)NC[C@H](O)c1ccccc1)[C@]1(C(=O)Nc3ccc(C#CCCO)cc31)[C@H]2c1ccccc1OCCO` gave a composite z-score of 2.1.

For the molecule `CCC[C@@H]1[C@@H](Sc2ccccc2)[C@@H](C(=O)O)[C@H](c2ccc(C)cc2)N1S(=O)(=O)c1ccc(C)cc1`, the composite z-score was found to be 1.41.

`CC(C)(C)OC(=O)CC[C@]1(C(=O)N2CCOCC2)N=C(c2ccc(OCCCO)cc2)O[C@H]1c1ccccc1CN=[N+]=[N-]` came in with a composite z-score of 1.68.

In the case of `COC(=O)[C@@]1(Cc2ccc(F)cc2)[C@H]2c3cc(C(=O)N(C)C)n(CCN4CCOCC4)c3C[C@H]2CN1C(=O)c1ccccc1`, the composite z-score is 0.0194. With `O=C1OCCC/C=C\[C@H]2OC34C=CCN(Cc5ccccc5)C(=O)[C@H]3N(CCCCCO)C(=O)[C@@H]4C12` (stereo not given in full), the composite z-score is -1.57. The figure for `CCOC(=O)C[C@H]1[C@H](OC(=O)c2ccc(C(=O)c3ccccc3)cc2)[C@@H](NC(=O)c2ccc3ccccc3c2)c2cc(OCCCO)ccc2N1C(=O)c1ccc2ccccc2n1` is 0.898; for `NC(=O)NCC#Cc1ccc2c(c1)[C@]1(C(=O)N2)[C@H](C(=O)Nc2nc3ccccc3s2)[C@H]2C(=O)O[C@H](c3ccccc3)[C@H](c3ccccc3)N2[C@@H]1c1ccc(OCCO)cc1` it is 0.9. With `CC(C)C(=C=CC[C@@H](O)c1ccccc1OCCO)C[C@@H](O)c1cc(Cl)cc(Cl)c1O` the figure was 1.54; with `COC(=O)[C@@H]1N=C(c2ccc(OCCCO)cc2)O[C@@H]1c1ccccc1CN=[N+]=[N-]`, 0.893; with `COc1cc2c(cc1O)C(C1CC1)N(Cc1ccc([N+](=O)[O-])o1)CC2` (stereo not given), 0.42. With `COc1ccc(NN2C(C(O)c3cc(C(F)(F)F)cc(C(F)(F)F)c3)C=CC3C(=O)N(C4CCCCC4)C(=O)C32)cc1` (stereo not given) the figure was 0.698; with `C=CCC(OC(C)=O)[C@@H]1[C@@H](N(Cc2ccc(-c3ccccc3)cc2)C(=O)c2ccc(-c3ccccc3)cc2)c2cc(OCCCO)ccc2N1C(=O)c1ccc2ccccc2n1` (stereo not given in full), -0.282; with `O=C(NCC(F)(F)F)[C@@H]1c2ccccc2C(=O)N(CC23CC4CC(CC(C4)C2)C3)[C@H]1c1ccc(CO)cc1`, -0.523.
